# Sampled rows, rich in hits. Any-hit rate of the full collection: about 2.6%.
# AmpC nodet inh = Promiscuous and Specific Inhibitors of AmpC Beta-Lactamase (assay without detergent); Potency, µM (highest dose often 28.7 µM), without a hit: at the top dose activity change, negative = inhibition; AmpC nitrocefin hydrolysis, absorbance 480 nm, no detergent; 1.8% of 71,000 active; P00811; note: % of control where 0% means no effect
# Target sequence (P00811 whole entry, looked up): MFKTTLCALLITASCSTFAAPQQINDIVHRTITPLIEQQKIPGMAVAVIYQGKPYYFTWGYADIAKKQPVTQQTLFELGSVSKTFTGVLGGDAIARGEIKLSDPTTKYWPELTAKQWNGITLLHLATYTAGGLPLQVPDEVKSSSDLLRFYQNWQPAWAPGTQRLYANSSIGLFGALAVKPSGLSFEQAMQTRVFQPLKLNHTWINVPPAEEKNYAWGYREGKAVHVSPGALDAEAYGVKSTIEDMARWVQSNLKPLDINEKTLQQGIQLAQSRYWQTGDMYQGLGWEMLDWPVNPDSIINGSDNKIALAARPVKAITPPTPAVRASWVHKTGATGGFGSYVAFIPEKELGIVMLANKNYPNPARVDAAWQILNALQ
#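 AmpC in 20 mM phosphate buffer pH 7.0 was preincubated 15 min at room temperature with compounds. Nitrocefin (800 uM stock) was then added and hydrolysis followed at 480 nm every 20 s for 4 min.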
# AmpC det inh = Promiscuous and Specific Inhibitors of AmpC Beta-Lactamase (assay with detergent) | P00811 | purified AmpC, nitrocefin hydrolysis with detergent | Potency, µM (top dose mostly 28.7 µM), without a hit: top-dose activity change, negative = inhibition | 0.09% of 71,000 active | AID 584, 2007; active = well fitted curve in the direction sought with a large enough effect; inconclusive = small, poorly fitted or top-dose-only effect; note: % is set by controls: 0 for no effect and ±100 for the full control effect
#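 E. coli AmpC (5.3 nM) in 20 mM phosphate pH 7.0 with 0.01% Triton X-100, preincubated 15 min RT with compound; nitrocefin (2 uL of 800 uM stock) hydrolysis followed by 480 nm absorbance every 20 s over 4 min.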
# SmPrx2 inh = Schistosoma Mansoni Peroxiredoxins (Prx2) | S. mansoni Prx2 activity coupled to TGR/GSH (TGR is thioredoxin glutathione reductase), NADPH fluorescence loss, qHTS | 0.07% of 65,000 active | Potency, µM | Schistosoma mansoni peroxiredoxin 2 (Prx2)
#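 Enzyme mix: 100 uM NADPH, 25 nM TGR, 700 uM GSH, 50 nM Prx2 in 100 mM phosphate pH 7.4, 10 mM EDTA, 0.01% Tween-20. 15 min RT with compound; NADPH/GSH added, H2O2 starts reaction; NADPH fluorescence read 8 min.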
# LT uptake inh = qHTS Assay for Anthrax Lethal Toxin Internalization. 0.67% of 70,000 active. Potency, µM (titrated, usually from 40 µM), for the others: at the top dose activity change, negative = inhibition, most hits filed as inhibitors. Cells, anthrax lethal toxin internalization, FRET ratio (460/530). AID 912, 2007; note: % is set by controls: 0 for no effect and ±100 for the full control effect; nearly all actives have a fitted effect of over 50% in size
# An asterisk follows results filed as active; ? = inconclusive; . = no result shown; ! = a repeat was not active; [ ] = dose if it differs, or a comment. Unless noted, calls come from the whole dose curve. Potency is the fitted concentration of half-maximal effect.
SMILES,AmpC nodet inh,AmpC det inh,SmPrx2 inh,LT uptake inh
CC(C)(C)NC(=O)c1ccc(NC(=O)C2COc3ccccc3O2)cc1 (stereo not given),8%,-2%,>57,14%
CCNc1ncc2nc(C)c(=O)n(-c3ccc(OC)cc3)c2n1,15%,-4%,>57,-29%
Cc1ccc(CNC(=O)CS(=O)Cc2nc(-c3ccccc3C)oc2C)cc1 (stereo not given),94%,12%,>57,?
CO[C@H]1COC(=O)C/C=C\[C@H](C)[C@@H](OC)COC(=O)[C@@H](C)COC(=O)C/C=C\[C@@H]1C,.,.,.,-10%[8 µM]
CCc1ccc(C2CC(c3ccc(Cl)cc3)n3nc(N)nc3N2)cc1 (stereo not given),4µM*[single pt active],13%,>57,3%
CCOc1ccc2nc(NC(=O)C3CCCN(S(=O)(=O)c4c(C)noc4C)C3)sc2c1 (stereo not given),4µM*[single pt active],10%,>57,?
Cn1cccc1C(=O)Nc1nc(-c2ccccn2)cs1,-11%,-2%,>57,-18%
CCC(C)NC(=O)CS(=O)Cc1nc(-c2ccccc2C)oc1C (stereo not given),4µM*[single pt active],11%,>57,-11%
CCCNC(=O)OC[C@H]1O[C@@H](CCO/N=C\[C@@H](NS(=O)(=O)c2ccc(C)cc2)[C@H](C)/C=C\CC(=O)OC)C=C[C@@H]1Oc1ccc(OC)cc1,.,.,.,3%[8 µM]
O=C(O)C[C@H]1OCC=C2C[N@@+]3([O-])CC[C@]45c6ccccc6N[C@@H]4[C@@H]1[C@H]2C[C@H]53,6%[5.75 µM],-2%[5.75 µM],>57,-2%[8 µM]
CCN(CC)CCNC(=O)c1cc2c(-c3ccc(Cl)cc3)nn(C)c2s1,4µM*[single pt active],5%,>57,10µM*
CC(C)N[C@@H](C)Cc1ccc(I)cc1,1%,-2%,>57,-4%
CC(NC(=O)c1ccccc1)(C(=O)O)C(=O)O,-6%[5.75 µM],-2%[5.75 µM],>57,-4%[8 µM]
O=C(O)C1=CC(=C(c2ccc(O)c(C(=O)O)c2)c2ccc(O)c(C(=O)O)c2)C=CC1=O,7.9µM*,10µM*,>57,?
Cc1ccc(/C(C#N)=C\c2cn(C)c3ccccc23)cc1,-10%,-9%,>57,7.9µM*
Cc1ccc(-c2csc(N3CCC(C(N)=O)(N4CCCCC4)CC3)n2)cc1,4µM*[single pt active],14%,>57,-2%
CC(=O)c1ccc(NC(=O)c2cc(CC(C)C)on2)cc1,4µM*[single pt active],11%,>57,-16%
CC(C)N(CCCNC(=O)CC1Oc2ccccc2NC1=O)Cc1ccccc1 (stereo not given),4µM*[single pt active],12%,>57,-14%
C=CCN1CCc2cccc3c2[C@@H]1Cc1ccc(O)c(O)c1-3,-13%,0%,>57,?
N#Cc1nc(-c2ccccc2F)oc1NC1CCCCC1,4µM*[single pt active],11%,>57,?
COCCn1c(=O)c(-c2cn(C)c3ccccc23)nc2cnc(Oc3ccc(OC)cc3)nc21,9%,0%,>57,?
Cc1ccc(S(=O)(=O)Cc2ccc(C(=O)N3CCN(Cc4ccccc4)CC3)o2)cc1,100%,13%,>57,-19%
Cc1ccc(-n2ncc3c(=O)[nH]c(SCC(=O)N4CCOCC4)nc32)cc1,2%,0%,>57,-14%
O=C(Nc1ccccc1)N1CCC2(CC1)CCN(C(=O)c1ccncc1)CC2,5%,-1%,>57,3%
Cc1ccccc1-c1cc(NCc2ccccc2)ncn1,15%,9%,>57,17%
SMILES,AmpC nodet inh,AmpC det inh,SmPrx2 inh,LT uptake inh
COc1ccc(CNC(=O)c2cc(-c3cccc(OC)c3)on2)cc1,-9%,2%,>57,?
S=C(S)O[C@@H]1C[C@@H]2C[C@H]1[C@@H]1CCC[C@H]21,16µM*!,16µM*!,>57,?
CCOC(=O)N1CCC(NC(=O)C2CCCN(Cc3nc(-c4cccc(Cl)c4)oc3C)C2)CC1 (stereo not given),90%,10%,>57,?
COc1cc2c(C)nc3onc(-c4ccccc4)c3c2cc1OC,104%,-4%,>57,1µM*
O=C(NC1CCCc2ccccc21)C1CCN(c2c(N3CCCC3)c(=O)c2=O)CC1 (stereo not given),4µM*[single pt active],11%,>57,-5%
Cc1cnc(NC(=O)CCCSc2nc3ccccc3s2)s1,13µM*,-4%,>57,18%
COc1ccc(NC(=O)[C@H](CCS(C)(=O)=O)N2Cc3ccccc3C2=O)c(OC)c1,4µM*[single pt active],16%,>57,7%

# Screening data from PubChem BioAssay.
